This note sets out measurements from PubChem BioAssay (NCATS).

Records with an inconclusive call do not appear. Active and inactive are the calls of the source. Unless noted, the call rests on the fitted dose curve; in most records, active means well fitted curve in the direction sought with a large enough effect; inconclusive means small, poorly fitted or top-dose-only effect, or another doubt; inactive means no such curve, though single readings can be large; an effect the other way counts as inactive or inconclusive.

Assay [1] can be described thus: qHTS to identify inhibitors of the type 1 interferon - major histocompatibility complex class I in skeletal muscle: primary screen against the NCATS Mechanism Interrogation Plate v5.0 (MIPE) Libary (AID 1347411). Further: nearly all actives have a fitted effect of over 65% in size. Further: potency means the concentration at half of the fitted maximal effect.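 On activity change, negative = inhibition: plate controls were vehicle for no effect and reference inhibitor for full effect.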 In short, it runs like this:
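Immortalized human myoblasts (C25cl48) with HiBit knocked into endogenous HLA-B*08:01 were stimulated with 4 ng/ml IFN-beta and given compounds in 11-point 1:3 titration from 46 uM. After 24 h at 37 C, lytic HiBiT luminescence was read.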
(In general: Quantitative high-throughput screening tests each substance at several concentrations.)

The nature of assay [2]: Primary qHTS for inhibitors of nuclear receptor binding SET domain protein 2 (NSD2) in an isogenic RCH-ACV NSD2 p.E1099K mutant (9B) (AID 1645876). Further: nearly all actives have a fitted effect of over 70% in size. Further: potency means the concentration at half of the fitted maximal effect. On activity change, negative = viability loss: on the % scale 0 is the no-effect control and ±100 the full control effect.
A short description of assay [3]: Primary qHTS for inhibitors of nuclear receptor binding SET domain protein 2 (NSD2) in an RCH-ACV wild type WT cells (2C) (AID 1645877). Further: nearly all actives have a fitted effect of over 70% in size. Further: potency means the concentration at half of the fitted maximal effect. On activity change, negative = cell killing: on the % scale 0 is the no-effect control and ±100 the full control effect.
Assay [4] deals with Glutathione peroxidase 1 (Homo sapiens) (UniProt P07203). The assay can be described thus: Primary qHTS Assay for Inhibitors of Recombinant Selenoprotein Glutathione Peroxidase 1 (GPX1) (AID 1845191). Further: nearly all actives have a fitted effect of over 65% in size. In short, it runs like this: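 GR-coupled assay: compounds preincubated 30 min at room temperature with GPX1, then reaction started with CHP; final 10 nM GPX1, 1 mM GSH, 0.5 mM CHP, 0.5 mM NADPH, 100 nM GR, 0.01% BSA, pH 7.5 Tris buffer. NADPH fluorescence (340/450 nm) read at 0 and 15 min.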

Assay [5] addresses Phospholipid hydroperoxide glutathione peroxidase GPX4 (Homo sapiens) (UniProt P36969). The assay can be described thus: Primary qHTS Assay for Inhibitors of Recombinant Selenoprotein Glutathione Peroxidase 4 (GPX4) (AID 1845192). Further: nearly all actives have a fitted effect of over 65% in size. On activity change, negative = inhibition: series mostly up to about 50 µM; on the % scale 0 is the no-effect control and ±100 the full control effect. The following applies: outcome: dose series up to 50 µM unless noted. In short, it runs like this: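 GR-coupled assay: recombinant GPX4 preincubated 30 min with compound at room temperature; final 200 nM GPX4, 1 mM GSH, 0.5 mM cumene hydroperoxide, 0.5 mM NADPH, 100 nM GR, 0.01% BSA, pH 7.5 Tris. NADPH fluorescence (340/450 nm) read at 0 and 15 min.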

A short description of assay [6]: qHTS drug screen for cell cycle checkpoint inhibitors in PARPi-resistant BRCA-mutant ovarian cancer cell lines. (AID 1963452; calls by dose curve; further: potency means the concentration at half of the fitted maximal effect). The following applies: PEO1/OlaR viability, CellTiter-Glo luminescence, 96 h; for Z-AUC: stronger effect = lower value. The method, boiled down: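 PEO1, PEO4 and PEO1/OlaR ovarian cancer cells, 600 per well, exposed 96 h at 37C to a dilution series. Viability read by CellTiter-Glo luminescence, normalized to DMSO and empty wells; activity summarized as Z-AUC.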

Setting [7] is: measured here: PEO1 parental Z-AUC.

Phospholipid hydroperoxide glutathione peroxidase GPX4 (Homo sapiens), sequence (P36969 whole entry, looked up): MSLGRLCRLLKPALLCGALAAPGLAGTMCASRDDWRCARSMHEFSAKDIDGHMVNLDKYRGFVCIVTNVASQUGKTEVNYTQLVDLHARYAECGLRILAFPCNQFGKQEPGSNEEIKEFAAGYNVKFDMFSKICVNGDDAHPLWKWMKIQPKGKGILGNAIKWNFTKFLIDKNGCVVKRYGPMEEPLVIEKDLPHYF
Glutathione peroxidase 1 (Homo sapiens), sequence (P07203 whole entry, looked up): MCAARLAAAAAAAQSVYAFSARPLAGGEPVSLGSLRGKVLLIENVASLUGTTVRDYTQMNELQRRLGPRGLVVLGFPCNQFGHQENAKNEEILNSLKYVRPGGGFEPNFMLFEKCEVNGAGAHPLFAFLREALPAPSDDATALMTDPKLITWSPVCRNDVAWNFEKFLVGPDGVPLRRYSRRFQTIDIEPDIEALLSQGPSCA

For the compound `CCNC(=O)Nc1ccc(Oc2ncnc(N)c2/C=N/OC)cc1Cl`, the Potency result in assay [1], in assay [4] and in assay [5] was “inactive” each time. In addition, the Potency in assay [2] was 20900 nM (active); in assay [3], 16600 nM (active). The Z-AUC in assay [6] was 1.52 (inactive); in assay [6] (setting [7]), 1.52; in assay [6] (measured here: PEO4 Z-AUC), 1.49.
As for `CC(C)(C)C(=O)N1N=CC[C@H]1c1ccccc1`, the Potency entry in assay [1], in assay [2], in assay [3], in assay [4] and in assay [5] was “inactive” each time. Also, the Z-AUC in assay [6] was -0.69 (inactive); in assay [6] (setting [7]), -0.909; in assay [6] (measured here: PEO4 Z-AUC), -0.663.
For `NS(=O)(=O)c1ccc(S(=O)(=O)Nc2cccc3c(Cl)c[nH]c23)cc1`, the Potency entry in assay [1], in assay [4] and in assay [5] was “inactive” throughout. Further, the Potency was 742 nM (active) in assay [2] and 590 nM (active) in assay [3]. Further, the figures for the Z-AUC in assay [6], in assay [6] (setting [7]) and in assay [6] (measured here: PEO4 Z-AUC) were -0.956 (inactive), -0.0531 and -0.727, respectively.
Consider `CC(C)(O)CS(=O)(=O)Nc1ccc2c(c1)CCN(C(=O)COc1cccnc1)C2`, for which the Potency result in assay [1], in assay [4] and in assay [5] was “inactive” in each case. The figures for the Potency in assay [2] and in assay [3] were 37.2 nM (active) and 33.2 nM (active), respectively. The figures for the Z-AUC in assay [6], in assay [6] (setting [7]) and in assay [6] (measured here: PEO4 Z-AUC) were -2.38 (inactive), -2.73 and -2.65, respectively.
Consider `CC1(C)CCC2(CC1)N[C@@H](C(=O)N[C@@H]1CC[C@@H](C(N)=O)OC1)[C@H](c1ccnc(Cl)c1F)[C@]21C(=O)Nc2cc(Cl)ccc21`, for which the Potency in assay [1] was 17.9 µM (active); in assay [2], 319 nM (active); in assay [3], 201 nM (active). Also, the Potency entry in assay [4] and in assay [5] was “inactive” throughout. Moreover, the Z-AUC in assay [6] was -0.537 (inactive); in assay [6] (setting [7]), -0.326; in assay [6] (measured here: PEO4 Z-AUC), -0.309.
`C=C1CCC[C@]2(C)C=C3OC(=O)C(C)=C3C[C@@H]12`: the Potency result in assay [1], in assay [2], in assay [3], in assay [4] and in assay [5] was “inactive” each time. Also, the values for the Z-AUC in assay [6], in assay [6] (setting [7]) and in assay [6] (measured here: PEO4 Z-AUC) were 0.206 (inactive), -0.068 and -0.0438, respectively.
In the case of `CCNCCS(=O)(=O)NC[C@@]1(c2ccccc2)SC(NC(=O)C(C)(C)C)=NN1C(=O)C(C)(C)C`, the Potency result in assay [1], in assay [4] and in assay [5] was “inactive” each time. The Potency in assay [2] was 9.3 nM (active); in assay [3], 7.4 nM (active); in assay [6], 8.7 nM (active). Further, the values for the Z-AUC in assay [6] (setting [7]) and in assay [6] (measured here: PEO4 Z-AUC) were -2.33 and -2.54, respectively.
On to `Cn1c(-c2ccccc2C(F)(F)F)nnc1C12CCC(c3noc(C4CC(F)(F)C4)n3)(CC1)CC2`, for which the Potency result in assay [1], in assay [2], in assay [3], in assay [4] and in assay [5] was “inactive” throughout. Further, the Z-AUC in assay [6] is 1.42 (inactive); in assay [6] (setting [7]) it was 1.05; in assay [6] (measured here: PEO4 Z-AUC), 1.41.
For the compound `CC1(N)CCN(c2cccnc2NC(=O)c2nc(-c3ncccc3C(F)(F)F)cnc2N)CC1`, the Potency result in assay [1], in assay [4] and in assay [5] was “inactive” in each case. Also, the Potency in assay [2] was 16600 nM (active); in assay [3], 20900 nM (active). For the same compound, the results for the Z-AUC in assay [6], in assay [6] (setting [7]) and in assay [6] (measured here: PEO4 Z-AUC) were 0.421 (inactive), -0.000608 and 0.765, respectively.
Take `CNc1nc(-c2ccc3c(N)n[nH]c3c2)cc(N2C[C@@H](C(=O)NC3CCCCC3)CC[C@H]2C)n1`: the Potency is 13.1 µM (active) in assay [1], 525 nM (active) in assay [2] and 833 nM (active) in assay [3]. The Potency result in assay [4] and in assay [5] was “inactive” in each case. Also, the Z-AUC in assay [6] was -1.31 (inactive); in assay [6] (setting [7]), 0.449; in assay [6] (measured here: PEO4 Z-AUC), -0.0883.
With `Cc1c(Cl)cccc1S(=O)(=O)Nc1nc(CCN2CCOCC2=O)cs1`, the Potency entry in assay [1], in assay [2], in assay [3], in assay [4] and in assay [5] was “inactive” in each case. In addition, the Z-AUC in assay [6] was 0.943 (inactive); in assay [6] (setting [7]), 0.512; in assay [6] (measured here: PEO4 Z-AUC), 0.46.
With `CN(C)CCNC(=O)COc1c2cccc1Cc1cccc(c1OCC(=O)NCCN(C)C)Cc1cccc(c1OCC(=O)NCCN(C)C)Cc1cccc(c1OCC(=O)NCCN(C)C)C2`, in assay [1], the activity change, negative = inhibition was -36% [at 8.44 µM] (inactive). Also, in assay [2], the activity change, negative = viability loss was 4.69% [at 9.23 µM] (inactive). Further, in assay [3], the activity change, negative = cell killing is 5.34% [at 9.23 µM] (inactive). Moreover, the outcome in assay [4] is “inactive [at 9.52 µM]”; in assay [5] it was “inactive [at 9.73 µM]”. Moreover, the Z-AUC in assay [6] is -0.309 (inactive); in assay [6] (setting [7]), -0.716; in assay [6] (measured here: PEO4 Z-AUC), -0.127.
Consider `COc1ccccc1C(=O)Nc1cc2c(cc1N1CCCCC1)n(C)c(=O)n2C`, for which the Potency result in assay [1], in assay [2], in assay [3], in assay [4] and in assay [5] was “inactive” each time. For the same compound, the Z-AUC was 1.08 (inactive) in assay [6], 0.729 in assay [6] (setting [7]) and 0.646 in assay [6] (measured here: PEO4 Z-AUC).
With `COc1cc2c3c(n(CCCN4CCOCC4)c(=O)c2cc1OC)-c1cc2c(cc1C3=O)OCO2`, the Potency result in assay [1], in assay [4] and in assay [5] was “inactive” in each case. Besides, the Potency was 372 nM (active) in assay [2] and 209 nM (active) in assay [3]. The Z-AUC is -2.49 (inactive) in assay [6], -2.16 in assay [6] (setting [7]) and -0.656 in assay [6] (measured here: PEO4 Z-AUC).
Turning to `N#Cc1ccc(N(Cc2ccc(Br)cc2)n2cnnc2)cc1`, the Potency entry in assay [1], in assay [2], in assay [3], in assay [4] and in assay [5] was “inactive” throughout. Moreover, the Z-AUC was -0.397 (inactive) in assay [6], -0.74 in assay [6] (setting [7]) and -0.908 in assay [6] (measured here: PEO4 Z-AUC).
Take `CNCCn1c(=O)c2cc(OC)c(OC)cc2c2cnc3cc4c(cc3c21)OCO4`: the activity change, negative = inhibition in assay [1] is -8.45% [at 8.44 µM] (inactive). Further, the Potency is 9.6 nM (active) in assay [2], 6 nM (active) in assay [3] and 7.1 nM (active) in assay [6]. In addition, the outcome in assay [4] was “inactive [at 9.52 µM]”; in assay [5] it was “inactive [at 9.73 µM]”. Besides, the Z-AUC in assay [6] (setting [7]) is -3.24; in assay [6] (measured here: PEO4 Z-AUC), -2.15.
Regarding `COc1ccc(-c2oc3c(CC=C(C)C)c(OC4O[C@H](CO)[C@@H](O)[C@H](O)[C@H]4O)cc(O)c3c(=O)c2OC2O[C@@H](C)[C@H](O)[C@@H](O)[C@H]2O)cc1` (some centres undefined), the Potency result in assay [1], in assay [2], in assay [3], in assay [4] and in assay [5] was “inactive” throughout. The Z-AUC is 0.153 (inactive) in assay [6], 0.0996 in assay [6] (setting [7]) and 0.222 in assay [6] (measured here: PEO4 Z-AUC).
As for `O=C(Nc1ccc(OC(F)(F)Cl)cc1)c1cnc(N2CC[C@@H](O)C2)c(-c2ccn[nH]2)c1`, the Potency entry in assay [1], in assay [4] and in assay [5] was “inactive” in each case. Further, the values for the Potency in assay [2] and in assay [3] were 16600 nM (active) and 14800 nM (active), respectively. The Z-AUC in assay [6] was -1.46 (inactive); in assay [6] (setting [7]), -0.874; in assay [6] (measured here: PEO4 Z-AUC), -0.386.
